28 molecules from PubChem BioAssay (NCI) can be followed below.

Holding throughout (assay): NCI-60 one-dose screen, 48 h (100 = growth as untreated, 0 = no growth, -100 = all killed)
Details in all cases: 10 µM unless noted

Test [1] has as its system SK-MEL-2 melanoma.
The subject of test [2] is EKVX NSCLC.
Test [3] deals with SN12C renal.
Test [4] relates to UO-31 renal.
The test system of test [5] is TK-10 renal.
Test [6] deals with ACHN renal.
The test system of test [7] is A498 renal.
Test [8] has as its system CCRF-CEM leukemia.
Test [9] deals with MOLT-4 leukemia.
Test [10] concerns SR leukemia.

About 83,000 compounds went through this panel and 20% of them were active in at least one assay; those are over-represented in the sample as a whole.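 Treatment: one concentration, 48 hours, 96-well format. Scoring: percent growth, with anything below 10 considered active.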 Unmarked numbers belong to inactive results. Calls of active or inactive are those of the source.

In the case of `CCOC(=O)C1CCN(S(=O)(=O)/N=C2/NC(=O)NC2=C(Cl)Cl)CC1`, the growth in test [1] is -23.4% (active); in test [2] it was 67.4%; in [3], -35.1% (active); in test [4], 8.22% (active); in test [5], 33.1%; in test [6] it was 14.2%. For the same molecule, the figures for the growth in test [7], in [8] and in test [9] were 23.9%, -53.4% (active) and -20.8% (active), respectively.

Turning to `COc1cc2cc(c1Cl)N(C)C(=O)C[C@H](OC(=O)[C@H](C)N(C)C(=O)CCS)C[C@]1(C)O[C@H]1[C@H](C)[C@@H]1C[C@@](O)(NC(=O)O1)[C@H](OC)/C=C/C=C(\C)C2`, the growth is 20% in test [1]; 38.8% in [2]; 28.2% in test [3]; 47.4% in [4]; 62.4% in [5]; 25.4% in test [6]. The growth is -21.9% (active) in test [7], 16.2% in [8] and 13.1% in [9].

As to `C/C(=N\NC(=O)c1ccncc1)c1ccc(N)cc1`, the growth is 105% in test [1]; 101% in test [2]; 97.1% in test [3]; 89.5% in test [4]; 103% in [5]; 109% in test [6]. Also, the growth was 90.6% in test [7], 92% in test [8], 92.4% in [9] and 85.8% in [10].

`C=C1C(=O)O[C@H]2[C@H]1CC/C(COC(=O)NCC(=O)Nc1ccc(OC)c(C(N)=O)c1O)=C\CC[C@@]1(C)O[C@@H]21`: the growth in test [1] was 77.5%; in [2] it was 85.1%; in test [3], 37.9%; in test [4] it was 82.7%; in test [5], 47.2%; in [6] it was 75.3%. In addition, the figures for the growth in test [7], in test [8] and in test [9] were 86.4%, -15.8% (active) and 41.8%, respectively.

With `O=C(CSC(=S)N1CCCCC1)Nc1ccccc1`, the growth was 92.1% in [1]; 106% in test [2]; 106% in test [3]; 86.5% in test [4]; 85.8% in test [5]; 98.8% in [6]. Further, the growth in [7] is 99.5%; in [8], 89.9%; in [9] it was 86.5%; in test [10] it was 87.1%.

For `COC(=O)[C@]1(C)CCC[C@]2(C)[C@H]3C[C@H]4C(C(C)C)=C[C@]3(CC[C@H]21)[C@@H]1C(=O)N(CCC#N)C(=O)[C@@H]14`, the growth was 88.6% in [1]; 79.5% in [2]; 90.2% in test [3]; 76.1% in [4]; 104% in test [5]; 96.3% in test [6]. For the same molecule, the growth was 105% in test [7], 61.8% in test [8] and 38.2% in test [9].

With `O=[N+]([O-])c1ccc(Oc2ccc(-c3ccccc3)cc2)cc1`, the growth in test [1] was 103%; in test [2], 85.1%; in [3], 96.6%; in test [4], 79.5%; in [5] it was 88.5%; in test [6], 101%. In addition, the growth is 84.5% in test [7], 78.3% in test [8], 70.4% in test [9] and 77.8% in test [10].

Turning to `CCOc1ccc(C2N(c3cc(OC)c(OC)c(OC)c3)C(=O)C2(F)F)cc1` (stereo not drawn), the growth in test [1] was 91.8%; in test [2], 75.3%; in test [3], 51%; in test [4], 51.9%; in [5] it was 103%; in [6] it was 55.3%. The figures for the growth in [7], in test [8] and in test [9] were 92.3%, 10.2% and 18.1%, respectively.

For the molecule `Oc1ccc(CNNc2ccnc3c(O)cccc23)c2cccnc12`, the growth is 31.4% in test [1]; 8.17% (active) in test [2]; 45.4% in [3]; 23.7% in test [4]; 30.7% in test [5]; 15.2% in test [6]. Besides, the growth in [7] is 74.7%; in test [8], 18.7%; in test [9], 13.4%; in test [10], 20.4%.

Turning to `O=C1[C@@H](OS(=O)(=O)CC(F)(F)F)[C@H](c2ccc(F)cn2)N1c1cc2c3ccccc3ccc2c2ccccc12`, the growth is 89.9% in test [1]; 87.6% in test [2]; 80.7% in [3]; 62.1% in test [4]; 88.4% in [5]; 76.3% in test [6]. Besides, the values for the growth in [7], in test [8] and in test [9] were 83.6%, 9.13% (active) and 0.0781% (active), respectively.

Consider `CC(=O)c1cnc(-c2ccccc2)nc1CBr`, for which the growth in test [1] was 98.3%; in test [2], 79.7%; in test [3], 51.2%; in [4] it was 44.7%; in test [5], 79%; in [6], 35.3%. Moreover, the growth was 82% in [7], 35.8% in test [8] and 26% in test [9].

For the molecule `Cc1nccc2c3ccc(OCc4cn(-c5ccc(Br)cc5)nn4)cc3n(CC(C)C)c12`, the growth in [1] is 53%; in test [2], 59.5%; in test [3], 61.5%; in [4] it was 38.4%; in test [5] it was 41.1%; in test [6] it was 61.9%. In addition, the figures for the growth in test [7], in test [8] and in [9] were 53%, 35.1% and 2.93% (active), respectively.

With `Cc1cc(C)nc(NS(=O)(=O)c2ccc(Nc3ccc4c5c(n(CCCN(C)C)c(=O)c4c3)-c3ccccc3C5=O)cc2)n1`, the growth in [1] was 108%; in test [2], 90.5%; in test [3] it was 85%; in test [4], 88.9%; in test [5], 87.9%; in [6], 89.7%. For the same molecule, the growth is 90.7% in test [7], 42.2% in [8] and 15.2% in [9].

Turning to `O=C1CS/C(=N/c2nnc(-c3ccc(O)cc3)s2)N1`, the growth in [1] is 108%; in test [2], 92.7%; in test [3], 101%; in test [4], 93.5%; in test [5] it was 115%; in test [6], 103%. Besides, the results for the growth in [7], in test [8] and in test [9] were 108%, 97% and 80.5%, respectively.

In the case of `CN(C)C(CNc1oc(-c2cccc3ccccc23)nc1C#N)c1ccco1` (stereo not drawn), the growth in test [1] is 95.9%; in test [2], 85.1%; in test [3], 103%; in [4], 87.7%; in [5], 109%; in test [6], 90.6%. For the same molecule, the growth was 107% in test [7], 79.5% in test [8] and 70.5% in test [9].

On to `COC(=O)/C=C/c1cc(OC(C)=O)c2c(c1)C(C(=O)OC)C(c1ccc(OC(C)=O)c(OC(C)=O)c1)O2` (stereo not drawn), for which the growth in test [1] is 25%; in [2], 44.4%; in [3], 23.6%; in test [4], 35.2%; in test [5], 44.7%; in test [6], 34.4%. The growth is 3.78% (active) in test [7], 9.72% (active) in [8] and 15.3% in test [9].

`COc1cc(/C=C/C(=O)c2ccc(NC(=O)CSc3nnc(-c4cc(OC)c(OC)c(OC)c4)n3-c3ccccc3)cc2)cc(OC)c1OC`: the growth in test [1] was 32.1%; in test [2], 31.3%; in test [3], 41%; in test [4], -50.3% (active); in test [5], 45.1%; in [6], 17.9%. The growth was -12.1% (active) in test [7], 6.02% (active) in [8], 5.18% (active) in test [9] and 2.13% (active) in test [10].

As for `CCOC(=O)c1sc(/N=C2\NC(=O)/C(=C/c3ccc(N4CCN(C)CC4)cc3)S2)nc1C`, the growth was 98% in [1]; 96.7% in [2]; 111% in test [3]; 84.6% in test [4]; 116% in test [5]; 108% in [6]. The values for the growth in [7], in test [8] and in [9] were 111%, 91.7% and 88.9%, respectively.

For `C=C1C(=O)O[C@H]2[C@H]1CC/C(COC(=O)CCCCC(=O)OC/C1=C/CC[C@@]3(C)O[C@H]3[C@H]3OC(=O)C(=C)[C@@H]3CC1)=C\CC[C@@]1(C)O[C@@H]21`, the growth is 71.9% in [1]; 59.1% in test [2]; 27.8% in [3]; 45.8% in [4]; 25.2% in [5]; 12.6% in [6]. The growth is 124% in [7], 0.447% (active) in test [8] and 10.3% in test [9].

For the molecule `Nn1c(SCC(=O)Nc2ccc(Cl)cc2)nnc1-c1cc(F)c(Cl)cc1Cl`, the growth in test [1] was 83.4%; in test [2], 90.9%; in test [3] it was 97.8%; in test [4], 69.9%; in test [5], 97.6%; in [6], 87.2%. In addition, the results for the growth in [7], in [8] and in test [9] were 65.2%, 92.8% and 80.4%, respectively.

In the case of `COc1ccc(-c2cn(-c3ccc(Cl)cc3)c(=S)[nH]2)cc1OC`, the growth in [1] is 46.9%; in test [2], 74.7%; in test [3], 74.3%; in test [4] it was 85.4%; in [5], 72.8%; in test [6], 67%. The growth was 94.4% in test [7], 84.4% in test [8] and 77.8% in [9].

As for `COc1ccc2c(c1)/C(=C1\S/C(=N/c3nnc(C)s3)NC1=O)C(=O)N2Cc1ccc(Cl)cc1`, the growth in test [1] is 43.4%; in test [2], 38.8%; in test [3], 51.6%; in [4], 57.7%; in [5], 58.4%; in test [6] it was 55.3%. In addition, the growth in test [7] was -4.96% (active); in test [8], 31.7%; in test [9], 24.6%.

As for `CCCCn1c(=O)c(/C=C/C(=O)/C=C/c2ccc(OC)cc2)cc2cc(Cl)ccc21`, the growth in [1] was 84%; in [2] it was 91%; in test [3] it was 75.9%; in test [4] it was 62.8%; in test [5] it was 112%; in test [6] it was 103%. The growth in [7] was 91.6%; in [8], 29.2%; in test [9], 44.4%.

In the case of `COC(=O)c1nc(-c2ccccc2)oc1S(=O)(=O)n1nc(C)cc1N`, the growth is 80.3% in [1]; 87.8% in test [2]; 58.5% in test [3]; 51.4% in test [4]; 73.5% in [5]; -86.2% (active) in [6]. In addition, the growth in test [7] is 99.9%; in [8] it was 9.2% (active); in [9] it was 14.6%.

With `COc1cc2nc3c(=O)n(-c4ccc(C#N)cc4)cnn3c(=O)c2cc1OC`, the growth in [1] was 94.4%; in [2], 93.9%; in test [3], 99%; in [4], 83.6%; in [5], 104%; in test [6], 100%. The growth in test [7] is 113%; in test [8] it was 143%; in test [9], 91.3%.

`NC(=O)C(O)(c1ccccc1)c1ccccc1`: the growth in test [1] was 105%; in test [2], 100%; in test [3] it was 99%; in test [4] it was 93.8%; in test [5] it was 97.3%; in test [6] it was 108%. Also, the growth was 84.9% in test [7], 87.9% in [8], 98.6% in [9] and 83% in test [10].

Take `O=C(Nc1ccc(N=Cc2ccccc2O)cc1)NC1C=c2ccccc2=CC1` (stereo not drawn): the growth in [1] was 102%; in [2], 106%; in [3] it was 102%; in test [4], 81.9%; in test [5] it was 111%; in test [6], 102%. The values for the growth in test [7], in test [8] and in [9] were 83.5%, 81% and 93%, respectively.

As to `Cc1cccc2nc3c(n12)C(=O)C(=O)c1ccccc1-3`, the growth is 81.2% in [1]; 64.1% in test [2]; 37.1% in test [3]; 55.8% in [4]; 125% in test [5]; 69.4% in test [6]. For the same molecule, the growth is 81.3% in test [7], 91.9% in test [8] and 81.1% in test [9].
